The list is not random: actives were taken first. Their share in the collection is about 0.92%.
LmPK inh: qHTS Assay for Inhibitors of Leishmania Mexicana Pyruvate Kinase (LmPK) | Potency, µM (highest dose often 57.5 µM), for the others: top-dose activity change, negative = inhibition, most hits filed as inhibitors | hit rate 0.37% among 290,000 | purified LmPK, Kinase-Glo ATP luminescence, 1 h | Q27686; also: % is scaled to controls: 0 for no effect and ±100 for the full control effect
Target sequence (Q27686 whole entry, looked up): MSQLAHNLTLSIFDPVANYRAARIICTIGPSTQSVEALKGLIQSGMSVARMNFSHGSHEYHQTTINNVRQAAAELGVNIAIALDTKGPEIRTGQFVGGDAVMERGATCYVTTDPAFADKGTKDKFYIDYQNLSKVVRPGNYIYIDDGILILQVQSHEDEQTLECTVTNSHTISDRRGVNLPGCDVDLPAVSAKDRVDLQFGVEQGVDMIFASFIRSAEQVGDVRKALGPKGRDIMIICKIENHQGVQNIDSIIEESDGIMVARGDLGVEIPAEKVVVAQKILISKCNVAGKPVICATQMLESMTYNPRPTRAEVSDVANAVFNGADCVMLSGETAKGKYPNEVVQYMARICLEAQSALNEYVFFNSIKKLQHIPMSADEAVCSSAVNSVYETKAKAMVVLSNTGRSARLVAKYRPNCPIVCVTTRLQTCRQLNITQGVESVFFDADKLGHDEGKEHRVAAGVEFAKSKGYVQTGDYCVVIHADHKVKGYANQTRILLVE
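qHTS format; LmPK 0.1 nM; substrates PEP 0.5 mM and ADP 0.1 mM. One-hour room-temperature incubation, then coupled luciferase luminescence; 0.5 nM enzyme wells mark activation.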
TbPYK inhibitor: qHTS of Trypanosoma Brucei Inhibitors | TbPYK enzyme, Kinase-Glo Plus ATP luminescence, 45 min | hit rate 0.12% among 410,000 | Potency, µM (top dose mostly 76.8 µM), without a hit: at the highest dose activity, negative = inhibition, hits mostly inhibitors | pyruvate kinase (Trypanosoma brucei), Q57TT1 | AID 624173, 2012; also: % is scaled to controls: 0 for no effect and ±100 for the full control effect; nearly all actives have a fitted effect of over 50% in size
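Enzyme and substrate buffer are dispensed first and compound is pin-transferred. ADP at 130 uM final then starts the reaction, which runs 45 min at room temperature. Detection reagent is added for 10 min before luminescence is imaged.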
NS1 inh: qHTS Assay for Inhibitors of Influenza NS1 Protein Function; hit rate 0.4% among 270,000; Potency, µM (series often up to 46.1 µM), without a hit: at the highest dose activity, positive = more growth; calls by dose curve; also: actives are rising curves; nearly all actives have a fitted effect of over 50% in size
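In this qHTS, NS1 from influenza A is expressed in budding yeast, where it slows growth. Cells are switched from glucose to 2% galactose medium (pH 6.0, -URA), treated with compound, and growth recovery is read at OD600.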
RE007 growth inh: qHTS Assay for Inhibitors of the HIV-1 protein Vpr. Potency, µM (top dose mostly 92.2 µM), inactives show at the highest dose activity change, negative = less growth, hits mostly inhibitors. S. pombe RE007 Vpr strain, BacTiter-Glo ATP luminescence, 24 h. hit rate 0.21% among 360,000. AID 651644, 2012; active = well fitted falling curve with a large enough effect; inconclusive = small, poorly fitted or top-dose-only effect; inactive = no such curve, though single readings can be large or run the other way; also: % is scaled to controls: 0 for no effect and ±100 for the full control effect; nearly all actives have a fitted effect of over 50% in size
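Fission yeast strain RE007, carrying one chromosomally integrated HIV-1 vpr copy, was seeded at OD 0.01 in PMG+AL medium with 23 nL pinned compound. After 24 h at 30 °C and 99% humidity, viability was read by BacTiter-Glo luminescence.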
AMA1-RON2 inh: qHTS for Inhibitors of AMA1-RON; Towards Development of Antimalarial Drug Lead: Primary Screen. AlphaScreen AMA1-biotinylated RON2 peptide binding. Potency, µM (titrated, usually from 58.2 µM), for the others: top-dose activity change, negative = inhibition, actives largely listed as inhibitors. hit rate 0.2% among 360,000;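 also: 0% = vehicle wells and -100% = peptide control; nearly all actives have a fitted effect of over 45% in size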
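AMA1 (3D7) with his tag at 25 nM final met compounds first, then biotinylated RON2 peptide at 25 nM; detection used donor plus acceptor beads, 10 µg/mL apiece, read by AlphaScreen after 30 min at room temperature.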
Starred values were filed as active, the others as inactive; ? = inconclusive; . = no result given; [ ] = another dose, or the depositor's remark. Unless noted, calls follow the shape of the dose curve; as a rule, active = well fitted curve in the direction sought with a large enough effect; inconclusive = small, poorly fitted or top-dose-only effect, or another doubt; inactive = no such curve, though single readings can be large; an effect the other way counts as inactive or inconclusive. Potency is read from the fitted curve at half-maximal effect.

SMILES | LmPK inh | TbPYK inhibitor | NS1 inh | RE007 growth inh | AMA1-RON2 inh
O=C(O)c1ccc(C2CCCCC2)cn1 | 5.4% | 1.3% | -30.8% | 18.1% | 12.6µM*
Cc1ccc2oc(C(=O)N(Cc3ccc(N(C)C)cc3)C3CCS(=O)(=O)C3)c(C)c2c1 (stereo unspecified) | -1.8% | -11.8% | -15.1% | -7.0% | 28.2µM*
Cc1ccc(NC(=O)CCC(=O)N2CCSc3ccccc32)cc1 | . | -6.1% | . | . | .
CCOC(=O)COc1ccc2c(C)c(CCN(CC)CC)c(=O)oc2c1 | . | 21.5% | . | . | .
CCOCCCNC(=O)CN1C(=O)COc2ccc(S(=O)(=O)N3CCC(C)CC3)cc21 | -6.9% | 0.0% | 12.7% | 15.5% | -2.9%
CC(C)c1cc[n+](-c2nc([O-])sc2C=O)cc1 | -0.6% | 28.2µM* | 2.2% | -17.1% | 10.4%
Oc1cc(O)c2c(c1)O[C@@H](c1ccc(O)c(O)c1)[C@H](O[C@@]1(c3cc(O)c(O)c(O)c3)Oc3cc(O)cc(O)c3[C@H](O)[C@@H]1O)C2 | . | . | 5.0% | . | .
CCCCn1c(-c2csc(CCC)c2)n[nH]c1=S | 22.4µM* | ? | -80.6% | 5.9% | 111.0%
COc1ccc(NC2CCN(C3CC(=O)N(c4ccc(F)c(Cl)c4)C3=O)CC2)cc1 (stereo unspecified) | 2.5% | -12.2% | -54.2% | 6.31µM* | -9.9%
CC1(C)O[C@@H]2[C@H](O1)[C@@H](COS(=O)(=O)O)O[C@H]2n1c(=S)[nH]c2c(=O)[nH]c(N)nc21 | . | 35.5µM* | . | 0.2% | 4.0%
O=[N+]([O-])c1ccc(N/N=C2\CC3CC=CC23)c([N+](=O)[O-])c1 (stereo unspecified) | -0.8% | 1.6% | . | 5.6% | 14.1µM*
COc1ccc(C)cc1-n1c(-c2ccncc2)n[nH]c1=S | 10µM* | 14.1µM* | 4.1% | 10.4% | 0.0%
c1ccc(-c2ccc(-n3ccnc3)cc2)cc1 | -6.0% | -7.2% | -129.0% | 28.2µM* | -13.5%
CCOC(=O)c1nnn(-c2nonc2N)c1-c1ccc(Br)cc1 | 6.3% | -0.1% | . | 13.3% | -4.0%
Fc1ccc(NCc2cn3ccccc3n2)cc1 | 11.2µM* | 6.0% | -4.6% | 1.7% | -5.9%
Cc1cc(Cl)ccc1NNC(N)=S | 2.9% | -5.6% | -49.2% | 15.8µM* | 35.1%
CCc1n[nH]c(=S)n1/N=C/c1ccc(N(C)c2ccccc2)cc1 | -3.9% | ? | . | -1.9% | 81.0%
CCOc1ccc(-c2csc(-c3c(N)c(C(=O)c4ccc5c(c4)OCO5)n4ccccc34)n2)cc1 | . | 0.5% | . | . | .
CC(C)CSc1ccccc1NC(=O)c1sc2nc(-c3ccncc3)ccc2c1N | . | -17.6% | . | . | .
CC(/C=N/n1c(-c2cc(C)[nH]n2)n[nH]c1=S)=C\c1ccccc1 | -14.2% | 5.01µM* | 13.7% | 5.6% | 43.9%
Nc1ccccc1-c1ccccc1N | -1.7% | -8.2% | 12.4% | -11.9% | 17.2%
CCN1CCOC(CC(=O)Nc2ccc([N+](=O)[O-])cc2)C1=O (stereo unspecified) | -2.8% | 1.0% | -73.5% | 44.7µM* | -14.6%
O=C1CC(N2CCC(O)(c3ccc(Br)cc3)CC2)C(=O)N1c1ccc(Cl)cc1 (stereo unspecified) | 1.2% | -0.6% | -48.9% | 10µM* | -16.3%
COc1ccc(CCC(=O)NC2CC(=O)N(c3ccc(F)cc3)C2)cc1 (stereo unspecified) | . | 2.2% | . | . | .
NC(=S)NNc1cc(Cl)cc(Cl)c1 | -3.8% | 1.1% | -134.9% | 8.91µM* | 58.4%
SMILES | LmPK inh | TbPYK inhibitor | NS1 inh | RE007 growth inh | AMA1-RON2 inh
N#C/C(=C/c1ccc(N2CCCCC2)o1)C(=O)Nc1ccc(Cl)cc1 | -5.6% | -6.8% | -5.2% | -17.4% | -4.7%
CCOc1ccc(C2=CC(c3cc(Br)ccc3F)n3ncnc3N2)cc1Cl (stereo unspecified) | . | -0.5% | . | . | .
Cc1cccc(-n2c(-c3ccoc3C)n[nH]c2=S)c1 | ? | ? | -5.8% | 0.8% | -7.1%[11.6 µM]
CCOc1ccc(C(=O)NC2CCN(C(=S)NCc3ccco3)CC2)cc1 | 1.8% | 6.6% | 2.8% | -13.0% | -3.0%
COc1cc(OC)cc(-c2n[nH]c(=S)n2-c2cc(OC)ccc2OC)c1 | 3.55µM* | ? | -2.6% | -10.8% | 57.0%
COc1cc(NC(=O)c2cc3cc4ccc(C)cc4nc3o2)cc(OC)c1OC | . | -4.5% | . | . | .
COc1ccc(OC)c(N(CC(=O)NCCSC2CCCCC2)S(=O)(=O)c2ccccc2)c1 | -8.5% | 0.8% | 12.9% | -14.9% | 14.3%
CC(NC(=O)/C(C#N)=C/c1ccc([N+](=O)[O-])o1)c1ccccc1 (stereo unspecified) | 0.6% | 3.9% | -133.4% | 5.01µM* | -10.7%

Bioassay records deposited in PubChem BioAssay by National Center for Advancing Translational Sciences (NCATS).
